Test in all cases: qHTS profiling for inhibitors of Plasmodium falciparum proliferation (AID 504749); further: nearly all actives have a fitted effect of over 60% in size
Common to all, as to conditions: P. falciparum in erythrocytes, SYBR Green DNA, 72 h; series mostly up to 28.7 µM
In general terms: Quantitative high-throughput screening tests each substance at several concentrations.

The test system of one assay is CP215. In short, it runs like this: (§1)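 P. falciparum-infected erythrocytes (0.3% parasitemia, 2.5% hematocrit final) were exposed to compounds for 72 h at 37 C in 5% CO2, then lysed with SYBR Green buffer overnight at room temperature; parasite DNA fluorescence was normalized to artemisinin and DMSO controls.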
For another assay, the system named is CP217. In short, it runs like this:
as §1

A further assay has as its system CP237. In short, it runs like this: as §1
The test system of the next assay is CP238. In short, it runs like this:
as §1

In another assay the test system is CP247. In short, it runs like this:
as §1

In a further assay the test system is CP250. In short, it runs like this:
as §1

For the next assay, the system named is CP252. In short, it runs like this:
as §1

Another assay has as its system CP260. In short, it runs like this:
as §1

For the next assay, the system named is CP262. In short, it runs like this: as §1
A further assay concerns CP265. In short, it runs like this: as §1
The subject of another assay is CP266. In short, it runs like this:
as §1

In a further assay the test system is CP268. In short, it runs like this: as §1
The next assay relates to CP269. In short, it runs like this: as §1
The subject of the next assay is CP286. In short, it runs like this: as §1
The next assay has as its system CP291. In short, it runs like this:
as §1

The next assay relates to CP297. In short, it runs like this: as §1
Another assay has as its system CP305. In short, it runs like this: as §1
For another assay, the system named is CP315. In short, it runs like this: as §1
Another assay concerns CP325. In short, it runs like this:
as §1

A further assay deals with CP256. In short, it runs like this:
as §1

Structures are written as SMILES. Inconclusive results are not listed. Activity calls are given as the source filed them. The call rests on the fitted dose curve; in most records, active means well fitted inhibition curve with a large enough effect; inconclusive means small, poorly fitted or top-dose-only effect; inactive means flat fitted curve, though single readings scatter.
Potency means the concentration at half of the fitted maximal effect.

For the compound `CC1=C(/C=C/C(C)=C/C=C/C(C)=C/C=C/C=C(C)/C=C/C=C(C)/C=C/C2=C(C)C(=O)CCC2(C)C)C(C)(C)CCC1=O`, the Potency entry in the assay with CP215, with CP217, in the assay on CP237, in the assay on CP238, with CP247 and in the assay on CP250 was “inactive” each time. In addition, the Potency entry with CP252, in the assay with CP260, in the assay on CP262, with CP265, in the assay with CP266 and in the assay on CP268 was “inactive” throughout. The Potency result in the assay on CP269, in the assay on CP286, in the assay with CP291, in the assay on CP297, in the assay on CP305 and with CP315 was “inactive” in each case. The Potency entry in the assay on CP325 is “inactive”.

As to `COC(=O)CCC(=O)CN`, the Potency entry in the assay with CP215, in the assay with CP217, in the assay on CP237, in the assay with CP238, in the assay with CP247 and in the assay on CP250 was “inactive” throughout. In addition, the Potency result in the assay on CP252, with CP256, in the assay with CP260, in the assay on CP262, in the assay with CP265 and with CP268 was “inactive” in each case. Moreover, the Potency entry in the assay with CP269, in the assay on CP286, in the assay on CP291, with CP297, in the assay with CP305 and in the assay with CP315 was “inactive” each time. Further, in the assay with CP325, the Potency entry is “inactive”.

As for `Nc1ncnc2c1ncn2[C@@H]1O[C@H](COP(=O)(O)OP(=O)(O)OP(=O)(O)O)[C@@H](O)[C@H]1O`, the Potency entry with CP215, in the assay on CP217, with CP237, in the assay with CP238, in the assay with CP247 and in the assay on CP250 was “inactive” in each case. The Potency result in the assay on CP252, in the assay with CP256, in the assay with CP260, in the assay with CP262, in the assay with CP265 and in the assay on CP268 was “inactive” in each case. Also, the Potency entry in the assay with CP269, in the assay with CP286, with CP291, in the assay with CP297, in the assay on CP305 and in the assay on CP315 was “inactive” throughout. Further, the Potency entry with CP325 is “inactive”.

Take `CCC(=O)NCCC1CCc2ccc3c(c21)CCO3` (configuration not stated): the Potency entry in the assay with CP215, in the assay on CP217, in the assay with CP237, with CP238, with CP247 and in the assay with CP250 was “inactive” in each case. The Potency result with CP252, with CP256, with CP260, in the assay on CP262, in the assay on CP265 and with CP266 was “inactive” in each case. Further, the Potency result in the assay on CP268, in the assay with CP269, with CP286, with CP291, with CP297 and in the assay with CP305 was “inactive” each time. The Potency entry with CP315 and in the assay with CP325 was “inactive” in each case.

In the case of `CCOC(=O)C1=C(C)NC(C)=C(C(=O)OCC)C1c1ccccc1C=CC(=O)OC(C)(C)C`, the Potency was 16.9 µM (active) in the assay with CP215; 10 µM (active) with CP217; 8.91 µM (active) with CP237; 10 µM (active) with CP238; 10 µM (active) with CP252; 12 µM (active) in the assay with CP262. Besides, the Potency in the assay on CP265 is 10 µM (active); in the assay on CP269, 15.1 µM (active); in the assay with CP291, 12 µM (active); in the assay on CP297, 16.9 µM (active); in the assay on CP315 it was 10.7 µM (active); with CP325 it was 12 µM (active). Besides, the Potency entry with CP256 was “inactive”.

In the case of `CO[C@H](C(=O)[C@@H](O)[C@@H](C)O)C1Cc2cc3cc(O[C@H]4C[C@@H](O[C@H]5C[C@@H](O)[C@H](O)[C@@H](C)O5)[C@@H](O)[C@@H](C)O4)c(C)c(O)c3c(O)c2C(=O)[C@H]1O[C@H]1C[C@@H](O[C@H]2C[C@@H](O[C@H]3C[C@](C)(O)[C@H](O)[C@@H](C)O3)[C@H](O)[C@@H](C)O2)[C@H](O)[C@@H](C)O1` (some centres not stated), the Potency in the assay with CP215 is 1.69 µM (active); in the assay on CP217, 0.224 µM (active); with CP237, 0.112 µM (active); with CP238 it was 0.178 µM (active); in the assay on CP247, 0.355 µM (active); in the assay on CP250, 0.199 µM (active). The Potency was 0.178 µM (active) in the assay on CP252; 0.251 µM (active) in the assay on CP256; 0.112 µM (active) in the assay on CP260; 1.69 µM (active) in the assay on CP262; 0.282 µM (active) in the assay with CP265; 1.69 µM (active) in the assay with CP266. Also, the Potency with CP268 is 1.35 µM (active); in the assay on CP269, 1.35 µM (active); in the assay with CP286, 0.0891 µM (active); with CP291, 1.2 µM (active); with CP297, 2.69 µM (active); in the assay with CP305, 0.757 µM (active). The Potency in the assay with CP315 is 3.38 µM (active); with CP325, 1.69 µM (active).

For `CCCCC(=O)O[C@]1(C(=O)CO)[C@H](C)C[C@H]2[C@@H]3CCC4=CC(=O)C=C[C@]4(C)[C@@]3(F)[C@@H](O)C[C@@]21C`, the Potency entry in the assay with CP215, in the assay on CP217, with CP237, with CP238, with CP247 and in the assay with CP250 was “inactive” each time. Moreover, the Potency result in the assay on CP252, in the assay on CP256, in the assay with CP262, in the assay with CP265, with CP266 and with CP268 was “inactive” each time. In addition, the Potency result in the assay on CP269, in the assay with CP286, with CP291, with CP297, with CP305 and with CP315 was “inactive” throughout. Further, the Potency entry in the assay on CP325 is “inactive”.

Turning to `CC[C@@]1(O)C(=O)OCc2c1cc1n(c2=O)Cc2cc3c([N+](=O)[O-])cccc3nc2-1`, the Potency with CP215 was 13.5 µM (active); in the assay on CP217 it was 10 µM (active); with CP237, 3.98 µM (active); with CP238, 8.91 µM (active); in the assay on CP247, 11.2 µM (active); with CP250 it was 12.6 µM (active). Besides, the Potency in the assay with CP256 was 11.2 µM (active); with CP260, 3.55 µM (active); in the assay on CP265 it was 7.94 µM (active); with CP269, 10.7 µM (active); in the assay on CP286 it was 4.47 µM (active); in the assay on CP291, 12 µM (active). For the same compound, the values for the Potency with CP297 and with CP305 were 12 µM (active) and 8.49 µM (active), respectively.

As to `CCOc1ccc(N=Nc2ccc(N)cc2N)cc1`, the Potency entry in the assay with CP215, in the assay with CP217, with CP237, in the assay on CP238, in the assay with CP250 and in the assay on CP252 was “inactive” in each case. The Potency result in the assay with CP256, in the assay with CP260, in the assay on CP262, with CP265, with CP266 and in the assay with CP268 was “inactive” each time. In addition, the Potency entry in the assay on CP269, in the assay on CP286, with CP291, in the assay with CP297, with CP305 and in the assay with CP315 was “inactive” in each case. The Potency entry in the assay with CP325 was “inactive”.

Consider `Cc1c(C)c2c(c(C)c1O)CC[C@@](C)(CCC[C@@H](C)CCC[C@@H](C)CCCC(C)C)O2`, for which the Potency result with CP215, with CP217, in the assay with CP237, with CP238, in the assay on CP247 and with CP250 was “inactive” throughout. Besides, the Potency entry in the assay with CP252, in the assay on CP256, in the assay with CP260, in the assay with CP262, in the assay with CP265 and with CP266 was “inactive” in each case. Also, the Potency result with CP268, in the assay on CP269, in the assay with CP286, in the assay with CP291, in the assay with CP297 and in the assay on CP305 was “inactive” each time. Moreover, the Potency result in the assay with CP315 and in the assay on CP325 was “inactive” each time.

`C=CCSSSCC=C`: the Potency entry with CP215, in the assay on CP217, in the assay with CP237, with CP238, in the assay with CP247 and in the assay on CP250 was “inactive” in each case. The Potency result in the assay on CP252, with CP256, in the assay on CP260, in the assay with CP262, with CP265 and in the assay with CP266 was “inactive” in each case. Further, the Potency result in the assay on CP268, in the assay with CP269, with CP286, in the assay with CP291, with CP297 and in the assay with CP305 was “inactive” each time. The Potency entry in the assay on CP315 and in the assay on CP325 was “inactive” each time.

Take `CCCC(=O)Nc1ncnc2c1ncn2C1OC2COP(=O)(O)OC2C1OC(=O)CCC` (configuration not stated): the Potency result in the assay with CP215, in the assay on CP217, in the assay on CP237, in the assay with CP238, in the assay on CP247 and with CP250 was “inactive” in each case. Also, the Potency result in the assay on CP252, in the assay on CP256, in the assay on CP260, in the assay with CP262, with CP265 and with CP266 was “inactive” in each case. Moreover, the Potency entry in the assay on CP268, in the assay with CP269, with CP286, in the assay with CP291, with CP297 and in the assay on CP305 was “inactive” each time. In addition, the Potency result in the assay on CP315 and in the assay with CP325 was “inactive” in each case.

Values taken from PubChem BioAssay (NCATS).
